The list is not random: actives were taken first. Their share in the collection is about 15%.
ELG1 repair inh – inhibitors of ELG1-dependent DNA repair in HEK293T cells; HEK293T ELG1-luciferase reporter, luminescence, 16 h; DNA damage induced by 5-fluorouridine; Potency, µM (titrated, usually from 46.1 µM), hits mostly inhibitors; actives 2.3% (n = 330,000); AID 504467; note: nearly all actives have a fitted effect of over 55% in size
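Overnight (16 hr) co-exposure of 2,000 cells/well to 5-fluorouridine and compound at 37 °C preceded detection. Luciferase was quantified via ONE-Glo luminescence; loss of signal denotes inhibition.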
RORg inh – inhibitors of mouse ROR gamma transcriptional activity; P51450; Drosophila S2 Gal4-RORgamma UAS-luciferase reporter, 20 h; Potency, µM (top dose mostly 53.6 µM), most hits filed as inhibitors; actives 5.4% (n = 310,000); AID 2551; note: nearly all actives have a fitted effect of over 60% in size
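Stable Schneider cell line, Gal4 DNA-binding domain fused to ROR gamma, UAS-luciferase. Cmpd 1 hr RT → CuSO4 700 uM final → 20 hr RT → luciferase reagent 10 min → luminescence.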
ALOX12 inh – inhibitors of human 12S-lipoxygenase ALOX12. Potency, µM (doses to about 108 µM), hits mostly inhibitors. actives 1.1% (n = 580,000). purified 12hLO, xylenol orange hydroperoxide absorbance
Target sequence (P18054 whole entry, looked up): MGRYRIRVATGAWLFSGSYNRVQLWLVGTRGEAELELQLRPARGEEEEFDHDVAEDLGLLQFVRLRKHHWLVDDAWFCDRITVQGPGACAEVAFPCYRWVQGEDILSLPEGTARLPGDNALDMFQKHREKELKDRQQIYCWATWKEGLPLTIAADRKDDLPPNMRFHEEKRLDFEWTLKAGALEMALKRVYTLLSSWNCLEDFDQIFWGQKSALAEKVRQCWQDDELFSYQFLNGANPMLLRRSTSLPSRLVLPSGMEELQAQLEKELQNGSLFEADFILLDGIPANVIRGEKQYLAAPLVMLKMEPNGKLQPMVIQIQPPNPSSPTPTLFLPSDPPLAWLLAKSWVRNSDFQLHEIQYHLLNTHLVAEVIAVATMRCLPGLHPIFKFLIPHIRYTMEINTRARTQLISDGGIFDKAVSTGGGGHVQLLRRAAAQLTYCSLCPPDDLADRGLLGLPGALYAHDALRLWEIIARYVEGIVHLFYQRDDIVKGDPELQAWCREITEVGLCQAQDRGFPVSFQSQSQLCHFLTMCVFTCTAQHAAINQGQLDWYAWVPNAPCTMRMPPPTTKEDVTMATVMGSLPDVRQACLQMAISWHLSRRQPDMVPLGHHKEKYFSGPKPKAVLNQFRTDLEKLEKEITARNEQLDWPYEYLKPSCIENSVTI
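Purified human 12hLO (150 nM final) in 25 mM Hepes, 0.01% Triton X-100, pH 7.0 was preincubated 15 min at room temperature with compound. Then 40 uM arachidonic acid was added, 30 min. Hydroperoxide was read by Fe-XO absorbance ratio 573/405 nm.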
TDP1 cell noCPT – qHTS for Inhibitors of human tyrosyl-DNA phosphodiesterase 1 (TDP1): qHTS in cells in absence of CPT | DT40 Tdp1-/- hTDP1 cells, no CPT, ATP luminescence, 48 h | Potency, µM (doses to about 46.2 µM), usual class: inhibitors | actives 15% (n = 420,000) | AID 686978, 2013; note: nearly all actives have a fitted effect of over 55% in size
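A cellular qHTS used chicken DT40 cells lacking endogenous Tdp1 but carrying stably transfected human TDP1. Compounds were applied without camptothecin, and cell growth kinetics were judged by ATP-dependent luminescence after ≥48 hr.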
TDP1 cell CPT – growth inhibition of DT40 Tdp1-/-;hTDP1 cells with camptothecin (screen for TDP1 inhibitors); chicken DT40 Tdp1-/-;hTDP1 cells + 20 nM CPT, ATP luminescence, 48 h; Potency, µM (highest dose often 46.2 µM), most hits filed as inhibitors; actives 12% (n = 420,000); note: nearly all actives have a fitted effect of over 55% in size
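Chicken DT40 Tdp1-/- cells stably complemented with human TDP1 were seeded at 400 cells/well in medium containing 20 nM camptothecin, exposed to pin-transferred compounds, and grown at 37 °C for at least 48 hr. Viability was read as ATP luminescence.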
Gal4-VP16 FLuc – counter-screen for ROR gamma inhibitors: Gal4-VP16 reporter | actives 3.5% (n = 310,000) | Drosophila S2 Gal4-VP16 UAS-luciferase, luminescence, 20 h | Potency, µM (series often up to 53.6 µM), most hits filed as inhibitors;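 note: Gal4-VP16 expression switched on by copper sulfate through the metallothionein promoter; nearly all actives have a fitted effect of over 50% in size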
Numbers stand for hits; n = inactive; u = inconclusive; x = no result shown; [ ] = remark or other dose. Calls come from the whole dose curve; as a rule, active = well fitted curve in the direction sought with a large enough effect; inconclusive = small, poorly fitted or top-dose-only effect, or another doubt; inactive = no such curve, though single readings can be large; an effect the other way counts as inactive or inconclusive.

SMILES	ELG1 repair inh	RORg inh	ALOX12 inh	TDP1 cell noCPT	TDP1 cell CPT	Gal4-VP16 FLuc
NC(=O)c1cc(S(=O)(=O)NCC2CCN(Cc3ccc(F)cc3)CC2)cs1	x	x	n	x	x	x
COCCNc1ncnc2c1ncn2[C@H]1CN(Cc2ccc(-c3ccccc3)cc2)C[C@@H](CO)O1	x	x	n	21µM	18µM	x
CCOC(=O)C1(C)Oc2ccccc2C(c2ccc(OC)cc2)=C1C(=O)OC (configuration not stated)	u	n	n	u	u	n
COc1cc(OC)c(OC)cc1/C=C1\SC(N2CCCCC2)=NC1=O	u	n	n	u	n	n
CC(C)C[C@H]1CN=C(Nc2ccccc2)N1CC1CCCCCC1	n	x	n	20.6µM	u	x
NC(=O)c1ccc(NC(=O)c2ccccc2CSc2nc3ccccc3o2)cc1	x	x	n	x	x	x
O=C(Nc1cccc(OC(F)(F)F)c1)C1Cc2c(-c3ccc(Cl)cc3)ccnc2O1 (configuration not stated)	x	x	n	u	u	x
COc1ccc(C2CC(c3ccccc3)=NN2c2ccc(S(N)(=O)=O)cc2)cc1 (configuration not stated)	n	n	u	u	n	n
NCCCNC(=O)Cn1c(=O)c2c3c(sc2n(Cc2ccccc2)c1=O)CCCC3	n	n	n	u	20.6µM	n
CCOC(=O)[C@]12CCCC=C1N(Cc1ccc(Cl)cc1Cl)C(=O)[C@H](CC(=O)N1CCOCC1)C2	x	x	n	15µM	u	x
CN(Cc1ccc(C(C)(C)C)cc1)C(=O)c1ccc2c(=O)n3c(nc2c1)CCC3	n	x	n	21µM	21µM	x
O=C(CCN1C(=O)C2C3C=CC(C4CC34)C2C1=O)Oc1cccc2cccnc12 (configuration not stated)	n	2µM	n	3.3µM	5.2µM	7.9µM
O=C(CN1C2=NCCCN2c2ccccc21)c1ccc(Cl)cc1Cl	n	n	n	14.6µM	20.6µM	n
COC(=O)[C@@]1(Cc2ccccc2)[C@H]2C(=O)N(C)C(=O)[C@H]2[C@H]2CN=C(SCc3ccc(C)cc3)N21	n	x	n	16µM	18µM	x
O=C(Nc1ccc(OC(F)(F)F)cc1)c1cc(-c2ccc[nH]2)n[nH]1	x	x	16µM	x	x	x
COc1ccc(-c2cc(N3CCN(C(=O)c4cccc(Br)c4)CC3)n[nH]2)cc1	x	x	n	x	x	x
CC/C(=N\NC(=O)c1ccc2c(c1)OCO2)c1ccccc1	u	u	n	n	n	n
CC(C)Cn1c(Cn2cccn2)nc2cc(NC(=O)COc3ccc(Cl)cc3)ccc21	x	x	n	x	x	x
Cc1ccc(NC(=O)C2CCCN(C(=O)c3ccc(Cl)cc3)C2)cc1S(=O)(=O)N1CCOCC1 (configuration not stated)	u	n	n	16µM	21µM	n
CCNc1nc(C(=O)O)nc(N2CCOCC2)n1	n	n	n	n	n	n
O=C(CCN1C(=O)C2C3C=CC(C4CC34)C2C1=O)Oc1ccc(Br)cc1 (configuration not stated)	n	n	n	n	n	n
O=c1c2cc(F)ccc2sn1-c1ccccc1	u	x	u	2.1µM	1.8µM	x
CCc1cnc(Nc2nc(C(N)c3ccccc3Cl)cs2)nc1 (configuration not stated)	x	x	n	u	u	x
COc1ccc(/C=N\NC(=O)C2C(=O)NCC2c2ccccc2)cc1O (configuration not stated)	n	n	n	16.4µM	7.31µM	n
CCCCCn1c(N)c(-c2nc3ccccc3s2)c2c([N+](=O)[O-])nn(CC)c(=O)c21	2.6µM	n	n	u	u	n
SMILES	ELG1 repair inh	RORg inh	ALOX12 inh	TDP1 cell noCPT	TDP1 cell CPT	Gal4-VP16 FLuc
CC(=O)c1c(O)cc(O)c(C(C)=O)c1O	u	u	x	u	21µM	10µM
Cc1c(Cl)cccc1NC(=S)N1CCCN(Cc2ccccc2F)C1	n	12.6µM	u	n	n	u
COc1ccc(/C=C/C(=O)Nc2ccc3nc4n(c(=O)c3c2)CCCC4)cc1	u	n	n	n	n	n
Cc1cccnc1C(c1ccc(F)cc1)N(C)C(=O)C1CCN(CCCOc2ccc(F)cc2)CC1 (configuration not stated)	x	x	n	u	u	x
O=C(/C=C/c1ccco1)NC(=S)Nc1nc(-c2ccc(Cl)cc2)cs1	n	14µM	u	4.6µM	5.2µM	u
CN1C(=O)C2(CCN(C(=O)C3(c4ccccc4)CC3)CC2)c2ccccc21	x	x	n	x	x	x
Cc1ccc(-c2nc3c(cnn3-c3ccccc3)c(=O)n2-c2ccc(Cl)cc2)cc1	x	x	n	u	u	x
Cc1cccc(OCC(=O)Nc2ccc3c(c2)nc(CCNC(=O)c2ccco2)n3C)c1	x	x	n	n	23µM	x
CC(C)(C)c1ccc(C(=O)N/N=C/C=C/c2ccccc2)cc1	x	x	n	x	x	x
CC1CCC2(CC1)NC(=O)N(CC(=O)Nc1cccc(S(=O)(=O)N3CCOCC3)c1)C2=O (configuration not stated)	n	n	n	n	n	n
Cc1ccc(C)c(S(=O)(=O)N2CCN(C(=O)c3cc(S(=O)(=O)NCc4ccccc4)ccc3C)CC2)c1	u	u	n	u	23µM	n
COc1cc(NC(=S)NCc2cccs2)cc(OC)c1	n	5µM	u	u	u	11µM
CC(NC(C)c1ccccc1Cl)c1ccc(F)cc1 (configuration not stated)	x	x	n	x	x	x
CCc1ccc(NC(=O)c2cc3c(=O)n(Cc4cccs4)ccc3nc2C)cc1	x	x	n	18.4µM	16.4µM	x
COc1ccc(CNCCC(c2ccc(OC(C)C)cc2)C(C)C)cc1OC (configuration not stated)	n	n	n	16µM	u	n
CCCCc1ccc(C(=O)N/C(=C\c2ccc(C)cc2)C(=O)NC2CCCCC2)cc1	x	x	u	15µM	9.2µM	x
O/N=C1\CCc2cc(Cl)ccc21	u	n[10 µM]	n	n	n	n
O=c1[nH]c(C2CCN(Cc3cccc4ccccc34)CC2)nn1Cc1ccccc1	x	x	n	x	x	x
COc1cc2c(cc1CC=C(C)C)C(=O)C[C@@H](c1ccc(O)cc1)O2	x	n	u	x	x	11µM
CC(C)CCC1CC(CSC(=N)N)OC1=O (configuration not stated)	x	n	n	23µM	u	n
O=C(COC(=O)C1CC2CCCC(C1)C2=O)Nc1ccc(C(F)(F)F)cc1[N+](=O)[O-] (configuration not stated)	x	x	n	x	x	x
CC(C)(C)NC(=O)COC(=O)c1ccccc1Oc1ccccc1	n	n	n	n	n	n

Compound activity: PubChem BioAssay, National Center for Advancing Translational Sciences (NCATS)
